# Reference: the antibiotic and cytotoxicity screens of Wong et al. (2023)
# The whole screen tested about 39,000 compounds, of which about 3,300 (8.5%) were called active. What follows is part of a selection rich in actives, with near analogues and random picks from the rest.
# System: HepG2
# Experiment: cytotoxicity call (relative viability < 0.9)
# Conditions: 10 µM
row,Structure (SMILES),cytotoxicity call
1,Cc1cc([C@@H](C#N)c2ccc(Cl)cc2)c(Cl)cc1NC(=O)c1cc(I)cc(I)c1O,inactive
2,COS(C)(=O)=O,inactive
3,Oc1ccccc1-c1ccccc1,inactive
4,O=c1[nH]c2ccccc2n1CCCN1CCC(n2c(=O)[nH]c3cc(Cl)ccc32)CC1,inactive
5,COc1cc2c(cc1OC)C1C(=O)c3ccc4c(c3OC1CO2)CC(C(C)C)O4 (configuration not stated),active
6,NC(=O)c1cn([C@@H]2O[C@H](CO)[C@@H](O)[C@H]2O)c2ncnc(N)c12,active
7,CN1[C@@H]2C[C@@H](O)C[C@H]1[C@@H]1O[C@@H]12,inactive
8,CCOC(=O)[C@H]1[C@@H](C=C(C)C)C1(C)C,inactive
9,OCC(CO)N1CCC2(CCNCC2)CC1,inactive
10,S=C=NCc1ccccc1,active
11,CC=Cc1ccc2c(c1)OCO2,inactive
12,COC(=O)[C@@]1(Cc2ccccc2CN=[N+]=[N-])N=C(c2ccc(OCCCO)cc2)O[C@H]1c1ccccc1N=[N+]=[N-],inactive
13,C[C@@H]1CN([C@H](C)CO)C(=O)CCCn2cc(nn2)CO[C@H]1CN(C)C(=O)Oc1cccc2ccccc12,inactive
14,Cl.NCCc1cc(O)c(O)cc1O,inactive
15,CC1=C2CCC3C4CCC(=O)C4(C)CCC3C2(C)CCC1=O (configuration not stated),inactive
16,CCC1(C2OC(C3OC(O)(CO)C(C)CC3C)CC2C)CCC(C2(C)CCC3(CC(O)C(C)C(C(C)C(OC)C(C)C(=O)[O-])O3)O2)O1.[Na+] (configuration not stated),active
17,Cc1o[nH]c(=O)c1C[C@H](N)C(=O)O,inactive
18,N[C@@]1(C(=O)O)CC[C@H](C(=O)O)C1.N[C@]1(C(=O)O)CC[C@@H](C(=O)O)C1,inactive
19,CC1(C)CCNC1=O,inactive
20,CN1C2CCC1CC(OC(=O)C(CO)c1ccccc1)C2.O=S(=O)(O)O (configuration not stated),inactive
21,COC(=O)[C@]1(Cc2ccccc2N=[N+]=[N-])N=C(c2ccc(OCCCO)cc2)O[C@@H]1c1ccccc1N=[N+]=[N-],active
22,c1ccc2cc3c(cc2c1)-c1cccc2cccc-3c12,active
23,CN1C[C@H]2CN(Cc3nccn3C)C[C@H]2C1=O,inactive
24,C=CCc1ccc2c(c1)OCO2,active

row,Structure (SMILES),cytotoxicity call
1,CN1CCN(CC2CC2)C(=O)C12CCNCC2,inactive
2,CNC1C(O)C(OC2C(N)CC(N)C(OC3OC(C(C)O)C(O)C(O)C3N)C2O)OCC1(C)O (configuration not stated),inactive
3,C[C@@H](N)Cc1ccco1,inactive
4,O=C(NCc1ccccn1)[C@]12CNC[C@H]1COC2,inactive
5,CNCC(=O)c1ccc(O)cc1,inactive
6,COC(=O)[C@]1(Cc2ccccc2N=[N+]=[N-])N=C(c2ccc(OCCCO)cc2)O[C@@H]1c1ccccc1CN=[N+]=[N-],inactive
7,CCC(C)C1OC2(C=CC1C)CC1CC(CC=C(C)C(OC3CC(OC)C(OC4CC(OC)C(O)C(C)O4)C(C)O3)C(C)C=CC=C3COC4C(O)C(C)=CC(C(=O)O1)C34O)O2 (configuration not stated) [ABAMECTIN (avermectin B1a shown) ],active
8,CN(C)[C@@H]1C(=O)C(C(N)=O)=C(O)[C@@]2(O)C(O)=C3C(=O)c4c(O)cccc4[C@](C)(O)[C@H]3C[C@@H]12,inactive
9,CC(C)C[C@@H](N)C1(c2ccc(Cl)cc2)CCC1,inactive
10,CCCCOC(=O)C1=CC(=O)CC(C)(C)O1,active
11,Br.CN1C2CC(OC(=O)C(CO)c3ccccc3)CC1C1OC12 (configuration not stated),inactive
12,Cc1nc(N2CCN(C)CC2)ccc1N,inactive
13,Cn1ccnc1C(=O)N[C@H]1CN[C@@H]2CCCO[C@@H]12,inactive
14,Cc1cnc[nH]1,inactive
15,O=C(NC[C@H]1CC[C@@H]2NC[C@@H]2O1)C1CCCC1,inactive
16,C[C@H](O)[C@]12[C@@H]3CC=C[C@H]1N2CC3 (some centres not stated),inactive
17,CCC1CN2CCC1CC2C(O)c1ccnc2ccc(OC)cc12 (configuration not stated),active
18,COC(=O)C1(O)C[C@H]2CC[C@@H](C1)N2C (some centres not stated),inactive
19,CC(C)NC(=O)C1=NO[C@]2(CCNC2)C1,inactive
20,NCCc1cc(O)c(O)cc1O,inactive
21,C[C@H](CO)N1C[C@H](C)[C@H](CN(C)C(=O)Oc2cccc3ccccc23)OCc2cn(nn2)CCCC1=O,inactive
22,CN1C[C@H]2CON[C@@H]2C1,inactive
23,CC1=C(O)C(=O)C=C2C1=CC=C1C2(C)CCC2(C)C3CC(C)(C(=O)O)CCC3(C)CCC12C (configuration not stated),active
